Measured values taken from PubChem BioAssay (Tox21).
Several values for one entry are separate records, joined by “and”; a condition that tells them apart may be missing. Equal values may be shown once. Records with an inconclusive call do not appear. Where a call stands in place of a potency, no number is given. Values without a mark were called inactive. Activity calls are given as the source filed them. Calls follow the shape of the dose curve; as a rule, active = well fitted curve in the direction sought with a large enough effect in the repeat runs; inconclusive = weak or mixed curves; inactive = no such curve, though single readings can be large; an effect the other way counts as inactive or inconclusive.

Key:
[1] = A CellTox Green Cytotoxicity Assay to monitor cytotoxicity in HEK293 cells - 40 hour (AID 1224871); conditions: CellTox Green fluorescence; series mostly up to 76.8 µM; also: nearly all actives have a fitted effect of over 45% in size; also: potency is read from the fitted curve at half-maximal effect
Summary of the method: (§1)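 Fluorescence intensity, read at 0, 8, 16, 24, 32 and 40 h of compound treatment, reflected dye binding to DNA of dead HEK293 cells; compounds (23 nL, DMSO) were added 5 h after plating cells with reagent.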

[2] = qHTS RealTime-Glo MT Cell Viability Assay in HEK293 cells - 16 hour (AID 1224872); conditions: RealTime-Glo luminescence; series mostly up to 76.8 µM; also: nearly all actives have a fitted effect of over 50% in size; also: potency is read from the fitted curve at half-maximal effect
Summary of the method: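 Cells + reagent dispensed (600 cells/well, HEK293) → 5 h at 37 C/5% CO2 → 23 nL compound in DMSO pinned → 40 h at 37 C → luminescence read at 0, 8, 16, 24, 32, 40 h.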

[3] = qHTS RealTime-Glo MT Cell Viability Assay in HepG2 cells - 8 hour (AID 1224873); conditions: RealTime-Glo luminescence; series mostly up to 76.8 µM; also: nearly all actives have a fitted effect of over 55% in size; also: potency is read from the fitted curve at half-maximal effect
Summary of the method: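 HepG2 cells mixed with RealTime-Glo MT reagents (NanoLuc plus cell-permeant prosubstrate) were seeded at 600 cells/well, incubated 5 h at 37 C/5% CO2, then pinned with compounds in DMSO; nonlytic luminescence tracked viability during 40 h treatment.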

[4] = qHTS RealTime-Glo MT Cell Viability Assay in HEK293 cells - 40 hour (AID 1224874); conditions: RealTime-Glo luminescence; max response: hits give low values; also: nearly all actives have a fitted effect of over 50% in size; also: potency is read from the fitted curve at half-maximal effect
Summary of the method: (§2)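 Viable HEK293 cells reduce a cell-permeant prosubstrate; the product diffuses out and is consumed by NanoLuc in the medium to give light. Compounds went in after a 5 h incubation and plates were read over the treatment course.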

[5] = A CellTox Green Cytotoxicity Assay to monitor cytotoxicity in HEK293 cells - 24 hour (AID 1224875); conditions: CellTox Green fluorescence; series mostly up to 76.8 µM; also: nearly all actives have a fitted effect of over 45% in size; also: potency is read from the fitted curve at half-maximal effect
Summary of the method: as §1

[6] = A CellTox Green Cytotoxicity Assay to monitor cytotoxicity in HepG2 cells - 16 hour (AID 1224876); conditions: CellTox Green fluorescence; series mostly up to 76.8 µM; also: nearly all actives have a fitted effect of over 45% in size; also: potency is read from the fitted curve at half-maximal effect
Summary of the method: (§3)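 Using 1536-well format, dye-containing HepG2 suspension was seeded, allowed 5 h at 37 C/5% CO2, dosed by pintool with compounds, positive and negative controls, and imaged for fluorescence across 40 h.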

[7] = qHTS RealTime-Glo MT Cell Viability Assay in HepG2 cells - 32 hour (AID 1224877); conditions: RealTime-Glo luminescence; series mostly up to 76.8 µM; also: nearly all actives have a fitted effect of over 55% in size; also: potency is read from the fitted curve at half-maximal effect
Summary of the method: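 Real-time, nonlytic viability: 600 HepG2 cells/well mixed with NanoLuc enzyme plus prosubstrate; 5 h settle, compound (DMSO) added by pintool; luminescence monitored over 40 h at 37 C.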

[8] = A CellTox Green Cytotoxicity Assay to monitor cytotoxicity in HepG2 cells - 24 hour (AID 1224878); conditions: CellTox Green fluorescence; series mostly up to 76.8 µM; also: nearly all actives have a fitted effect of over 45% in size; also: potency is read from the fitted curve at half-maximal effect
Summary of the method: as §3

[9] = A CellTox Green Cytotoxicity Assay to monitor cytotoxicity in HepG2 cells - 40 hour (AID 1224879); conditions: CellTox Green fluorescence; series mostly up to 76.8 µM; also: nearly all actives have a fitted effect of over 40% in size; also: potency is read from the fitted curve at half-maximal effect
Summary of the method: as §3

[10] = qHTS RealTime-Glo MT Cell Viability Assay in HEK293 cells - 0 hour (AID 1224880); conditions: RealTime-Glo luminescence; series mostly up to 76.8 µM
Summary of the method: as §2

Row | SMILES | Potency [1] | Potency [2] | Potency [3] | max response [4] | Potency [5] | Potency [6] | Potency [7] | Potency [8] | Potency [9] | Potency [10] | Potency [4]
1 | COP(=S)(NC(C)C)Oc1ccc(C)cc1[N+](=O)[O-] (stereo not given) | inactive | inactive | inactive | -12.5% | inactive | inactive | inactive | inactive | inactive | inactive | –
2 | Nc1nc(N)c(N)c(N)n1 | 49.2 µM (active) | inactive | inactive | 10.2% | 49.2 µM (active) | 55.2 µM (active) | inactive | 55.2 µM (active) | 55.2 µM (active) | inactive | –
3 | CCCCON=O | inactive | inactive | inactive | 4.44% | inactive | inactive | inactive | inactive | inactive | – | –
4 | CCCCC/C=C\C/C=C\C/C=C\C/C=C\CCCC(=O)NCC(=O)O | inactive | inactive | inactive | -10.5% | inactive | inactive | inactive | inactive | inactive | – | –
5 | [Cl][Hg][c]1ccccc1 | 1.23 µM (active) | 1.38 µM (active) | 2.75 µM (active) | – | 2.19 µM (active) | 2.75 µM (active) | 2.75 µM (active) | 3.47 µM (active) | 2.19 µM (active) | inactive | 1.1 µM (active)
6 | CCCC[N+]1(C)CCCC1 (tested in a mixture with another compound) | inactive | inactive | inactive | 8.56% | inactive | inactive | inactive | inactive | inactive | inactive | –
7 | CCOP(=S)(OCC)SC(CCl)N1C(=O)c2ccccc2C1=O (stereo not given) | inactive | inactive | inactive | 6.49% | inactive | inactive | inactive | – | – | – | –
8 | O=[N+]([O-])c1cccc2cccc([N+](=O)[O-])c12 | inactive | inactive | inactive | -12.3% | inactive | inactive | inactive | inactive | inactive | inactive | –
9 | O=Cc1ccccc1 | inactive | inactive | inactive | 19.9% | inactive | inactive | inactive | inactive | inactive | inactive | –
10 | C=CCBr | inactive | inactive | inactive | 0.528% | inactive | inactive | inactive | inactive | inactive | inactive | –
11 | CCN(CC)C(=O)N[C@@H]1C=C2c3cccc4[nH]cc(c34)C[C@@H]2N(C)C1 | inactive | inactive | inactive | -0.723% | inactive | inactive | inactive | inactive | inactive | inactive | –
12 | c1ccc2nc(N3CCNCC3)ccc2c1 | inactive | inactive | inactive | -17.1% | inactive | inactive | inactive | inactive | – | inactive | –
13 | CCCCN(CCCC)C(=S)[S-].CCCCN(CCCC)C(=S)[S-].[Ni+2] | inactive | inactive | inactive | -23% | inactive | inactive | inactive | inactive | inactive | inactive | –
14 | CCN(CC)Cc1nccn1-c1ccc([N+](=O)[O-])cc1C(=O)c1ccccc1Cl | inactive | inactive | inactive | -11.1% | inactive | inactive | inactive | inactive | inactive | inactive | –
15 | NC(=O)C(Cl)Cl | inactive | inactive | inactive | 3.34% | inactive | inactive | inactive | inactive | inactive | inactive | –
16 | O=C(NC(=O)c1c(F)cccc1F)Nc1ccc(Oc2ccc(C(F)(F)F)cc2Cl)cc1F | inactive | 24.5 µM (active) | inactive | – | inactive | inactive | inactive | inactive | inactive | inactive | 43.6 µM (active)
17 | CC(Cc1ccccc1)N(C)Cc1ccco1 (stereo not given) | inactive | inactive | inactive | 0.354% | inactive | inactive | inactive | inactive | inactive | inactive | –
18 | CN(C)C(=S)SSC(=S)N(C)C | 216 nM (active) and 195 nM (active) and 239 nM (active) | 384 nM (active) and 692 nM (active) | 48.3 µM (active) and 24.5 µM (active) and 3.01 µM (active) | – | 27.2 µM (active) and 27.5 µM (active) | 21.9 µM (active) | 54.2 µM (active) and 245 nM (active) and 169 nM (active) | 436 nM (active) and 21.3 µM (active) | 216 nM (active) and 275 nM (active) and 134 nM (active) | inactive | 216 nM (active) and 219 nM (active) and 9.52 µM (active)
19 | CC(Cc1ccc2c(c1)OCO2)NO (stereo not given) | inactive | inactive | inactive | 0.458% | inactive | inactive | inactive | inactive | inactive | inactive | –
20 | COC(=O)/C=C(\C)OP(=O)(OC)OC | inactive | inactive | inactive | -4% | inactive | inactive | inactive | inactive | inactive | inactive | –

Row | SMILES | Potency [1] | Potency [2] | Potency [3] | max response [4] | Potency [5] | Potency [6] | Potency [7] | Potency [8] | Potency [9] | Potency [10] | Potency [4]
21 | CSC(=O)c1c(C(F)F)nc(C(F)(F)F)c(C(=O)SC)c1CC(C)C | inactive | inactive | inactive | -19% | inactive | inactive | inactive | – | inactive | inactive | –
22 | CCNS(=O)(=O)C(F)(F)C(F)(F)C(F)(F)C(F)(F)C(F)(F)C(F)(F)C(F)(F)C(F)(F)F | inactive | inactive | inactive | 23.4% | inactive | inactive | inactive | inactive | inactive | inactive | –
23 | CCOC(=O)Cc1ccccc1 | inactive | inactive | inactive | 17.4% | inactive | inactive | inactive | inactive | inactive | inactive | –
24 | CC(Cl)CCl (stereo not given) | inactive | inactive | inactive | -4.79% | inactive | inactive | inactive | inactive | inactive | inactive | –
25 | CCOP(=O)(OCC)Oc1cc(C)nc(C(C)C)n1 | inactive | inactive | inactive | 1.52% | inactive | inactive | inactive | – | inactive | – | –
26 | CCOC(=O)CCN(SN(C)C(=O)Oc1cccc2c1OC(C)(C)C2)C(C)C | inactive | inactive | inactive | -6% | inactive | inactive | inactive | inactive | inactive | inactive | –
27 | CC(Cc1ccc(OCC(=O)O)cc1)NCC(O)c1csc(C(F)(F)F)n1 (stereo not given) | inactive | inactive | inactive | -5.31% | inactive | inactive | inactive | inactive | inactive | inactive | –
28 | O=C(CCCCl)c1ccc(F)cc1 | inactive | inactive | inactive | -0.41% | inactive | inactive | inactive | inactive | inactive | inactive | –
29 | OCC(Br)CBr (stereo not given) | inactive | inactive | inactive | -11.1% | inactive | inactive | inactive | inactive | inactive | inactive | –
30 | CC(Cc1ccc(O)cc1)NCC(O)c1cc(O)cc(O)c1 (stereo not given) | inactive | inactive | inactive | 1.61% | inactive | inactive | inactive | inactive | inactive | inactive | –
31 | CNN | inactive | inactive | inactive | 9.14% | inactive | inactive | inactive | inactive | inactive | inactive | –
32 | O=NN(CCO)CCO | inactive | inactive | inactive | 7.2% | inactive | inactive | inactive | inactive | inactive | inactive | –
33 | C=CC(=C)C | inactive | inactive | inactive | 8.63% | inactive | inactive | inactive | inactive | inactive | inactive | –
34 | O=c1c2ccccc2c(=O)c2c1cc(Cl)c1[nH]c3c([nH]c12)c(Cl)cc1c(=O)c2ccccc2c(=O)c13 | inactive | inactive | inactive | 12.8% | inactive | inactive | inactive | inactive | inactive | inactive | –
35 | Fc1ccc(C(OCCN2CCN(CCCc3ccccc3)CC2)c2ccc(F)cc2)cc1 | 21.3 µM (active) | 8.49 µM (active) | 23.9 µM (active) | – | 23.9 µM (active) | 23.9 µM (active) | 23.9 µM (active) | 23.9 µM (active) | 23.9 µM (active) | inactive | 9.52 µM (active)
36 | COP(=S)(OC)Oc1ccc([N+](=O)[O-])c(C)c1 | inactive | inactive | inactive | -0.352% | inactive | inactive | inactive | inactive | inactive | inactive | –
37 | COc1ccc2c3c1O[C@H]1[C@H](O)CC[C@H]4[C@@H](C2)N(C)CC[C@@]341 | inactive | inactive | inactive | -1.3% | inactive | inactive | inactive | inactive | inactive | inactive | –
38 | ClCBr | inactive | inactive | inactive | 7.13% | inactive | inactive | inactive | inactive | inactive | inactive | –
39 | [O]=[Cr][O][Cr]=[O] | inactive | inactive | inactive | 17.9% | inactive | inactive | inactive | inactive | inactive | inactive | –
40 | CC1CCCC1 | inactive | inactive | inactive | -28.5% | inactive | inactive | inactive | – | inactive | inactive | –
